Assays:
Test in all cases: phenotypically active (imaging signature differs from DMSO and reproducible) at any of 0.3-9 uM (binary (1 = active, 0 = inactive)); higher = active
Conditions in all cases: treatment time: 24 h
[1] = tested on: A549-ACTB-RAB5A
In short: (§1)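 Each of fifteen gene-edited A549, HepG2 and WPMY1 reporter lines, marked with BFP for segmentation and GFP and RFP/FusionRed, was treated in four wells at 0.3, 1, 3 or 9 µM for 24 h prior to live imaging. Normalisation of per-well live-cell features used solvent control wells. Deviation needed ≥3 of 4 wells beyond the 95th percentile of control Euclidean distances, and reproducibility needed a median replicate Pearson correlation above the 95th percentile of non-replicates. Both were required for phenotypic activity.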

[2] = tested on: A549-CANX-COX4
In short: as §1

[3] = tested on: A549-GM130-SQSTM1
In short: as §1

[4] = tested on: A549-TP53BP1-CLTA
In short: as §1

[5] = tested on: A549-TUBA1B-RELA
In short: as §1

[6] = tested on: HepG2-ACTB-RAB5A
In short: as §1

[7] = tested on: HepG2-CANX-COX4
In short: as §1

[8] = tested on: HepG2-GM130-SQSTM1
In short: as §1

[9] = tested on: HepG2-TP53BP1-CLTA
In short: as §1

[10] = tested on: HepG2-TUBA1B-RELA
In short: as §1

[11] = tested on: WPMY1-ACTB-RAB5A
In short: as §1

[12] = tested on: WPMY1-CANX-COX4
In short: as §1

[13] = tested on: WPMY1-GM130-SQSTM1
In short: as §1

[14] = tested on: WPMY1-TP53BP1-CLTA
In short: as §1

[15] = tested on: WPMY1-TUBA1B-RELA
In short: as §1

Measured: phenotypically active

Nc1ccc(O)c(C(=O)O)c1 [mesalazine]
inactive: [1] 0 | [2] 0 | [3] 0 | [4] 0 | [5] 0 | [6] 0 | [7] 0 | [8] 0 | [9] 0 | [10] 0 | [11] 0 | [12] 0 | [13] 0 | [14] 0 | [15] 0

NC(=O)c1cccc(N)c1 [3-Aminobenzamide]
inactive: [1] 0 | [2] 0 | [3] 0 | [4] 0 | [5] 0 | [6] 0 | [7] 0 | [8] 0 | [9] 0 | [10] 0 | [11] 0 | [12] 0 | [13] 0 | [14] 0 | [15] 0

CC(COc1ccccc1)N(CCCl)Cc1ccccc1 (stereo not given) [phenoxybenzamine]
inactive: [1] 0 | [2] 0 | [3] 0 | [4] 0 | [5] 0 | [6] 0 | [7] 0 | [8] 0 | [9] 0 | [10] 0 | [11] 0 | [12] 0 | [13] 0 | [14] 0 | [15] 0

O=C1CC(c2ccc(O)cc2)Oc2cc(O)cc(O)c21 (stereo not given) [Naringenine]
inactive: [1] 0 | [2] 0 | [3] 0 | [4] 0 | [5] 0 | [6] 0 | [7] 0 | [8] 0 | [9] 0 | [10] 0 | [11] 0 | [12] 0 | [13] 0 | [14] 0 | [15] 0

O=C(O)CCN(O)C(=O)CCCCCCCCC1CC1
inactive: [1] 0 | [2] 0 | [3] 0 | [4] 0 | [5] 0 | [6] 0 | [7] 0 | [8] 0 | [9] 0 | [10] 0 | [11] 0 | [12] 0 | [13] 0 | [14] 0 | [15] 0

O=C(O)[C@H](O)[C@@H](O)[C@H](O[C@@H]1O[C@H](CO)[C@H](O)[C@H](O)[C@H]1O)[C@H](O)CO [Lactobionic acid]
inactive: [1] 0 | [2] 0 | [3] 0 | [4] 0 | [5] 0 | [6] 0 | [7] 0 | [8] 0 | [9] 0 | [10] 0 | [11] 0 | [12] 0 | [13] 0 | [14] 0 | [15] 0

C[C@](N)(Cc1ccc(O)c(O)c1)C(=O)O [methyldopa]
inactive: [1] 0 | [2] 0 | [3] 0 | [4] 0 | [5] 0 | [6] 0 | [7] 0 | [8] 0 | [9] 0 | [10] 0 | [11] 0 | [12] 0 | [13] 0 | [14] 0 | [15] 0

Cn1cnc2c(NCc3ccccc3)nc(NCCO)nc21 [Olomoucine]
inactive: [1] 0 | [2] 0 | [3] 0 | [4] 0 | [5] 0 | [6] 0 | [7] 0 | [8] 0 | [9] 0 | [10] 0 | [11] 0 | [12] 0 | [13] 0 | [14] 0 | [15] 0

NS(=O)(=O)c1cc(Cl)c(Cl)c(S(N)(=O)=O)c1 [diclofenamide]
inactive: [1] 0 | [2] 0 | [3] 0 | [4] 0 | [5] 0 | [6] 0 | [7] 0 | [8] 0 | [9] 0 | [10] 0 | [11] 0 | [12] 0 | [13] 0 | [14] 0 | [15] 0

CC(C)[C@H]1CC[C@H](C(=O)N[C@H](Cc2ccccc2)C(=O)O)CC1 [nateglinide]
inactive: [1] 0 | [2] 0 | [3] 0 | [4] 0 | [5] 0 | [6] 0 | [7] 0 | [8] 0 | [9] 0 | [10] 0 | [11] 0 | [12] 0 | [13] 0 | [14] 0 | [15] 0

NC1=NCC2c3ccccc3Cc3ccccc3N12 (stereo not given) [epinastine]
inactive: [1] 0 | [2] 0 | [3] 0 | [4] 0 | [5] 0 | [6] 0 | [7] 0 | [8] 0 | [9] 0 | [10] 0 | [11] 0 | [12] 0 | [13] 0 | [14] 0 | [15] 0

CCCCCC1CC1CC1CC1CCCCCCCC(=O)O (stereo not given)
inactive: [1] 0 | [2] 0 | [3] 0 | [4] 0 | [5] 0 | [6] 0 | [7] 0 | [8] 0 | [9] 0 | [10] 0 | [11] 0 | [12] 0 | [13] 0 | [14] 0 | [15] 0
